Experimental data: the supplement of paper PMC13380429

system: Vero E6 infected with SARS-CoV-2; assay: inhibition of SARS-CoV-2 cytopathic effect; higher = more antiviral protection, active = above 15; settings: 833.33 nM; 48 h

Structure (SMILES)	inhibition of SARS-CoV-2 cytopathic effect
COc1nccc(-c2c(-c3ccc(F)cc3)ncn2[C@H]2CC[C@H](O)CC2)n1	2.66% (inactive)
C[C@]12C/C(=C/O)C(=O)C[C@@H]1CC[C@@H]1[C@@H]2CC[C@@]2(C)[C@H]1CC[C@]2(C)O [Oxymetholone]	0.45% (inactive)
Cc1cc(C)c2c(N)c(C(=O)NCc3ccc(Cl)cc3)sc2n1	-0.85% (inactive)
Cc1[nH]cnc1CN1CCc2c(c3ccccc3n2C)C1=O [alosetron]	-1.58% (inactive)
CN(C/C=C/C#CC(C)(C)C)Cc1cccc2ccccc12 [terbinafine]	6.27% (inactive)
C[S+]([O-])c1ccc(-c2nc(-c3ccc(F)cc3)c(-c3ccncc3)[nH]2)cc1 (stereo not given)	-1.33% (inactive)
CCCCOc1ccc(C(=O)CCN2CCCCC2)cc1 [dyclonine]	3.62% (inactive)
COc1cc2c(cc1OC)[C@@H]1Cc3ccc(OC)c(OC)c3CN1CC2 [rotundine]	4.97% (inactive)
OCCNCCCOc1cccc(Cl)c1Cl	0.42% (inactive)
NCCCCN(Cc1nc2ccccc2[nH]1)[C@H]1CCCc2cccnc21	-1.81% (inactive)
O=C(O)C1(C(=O)O)CCC1.[NH2-].[NH2-].[Pt+2] [carboplatin]	9.87% (inactive)
Cc1ccc(O)c([C@H](CCN(C(C)C)C(C)C)c2ccccc2)c1 [tolterodine]	-3.34% (inactive)
O=C(O)CNC(=O)c1ccccc1I [2-iodohippuric-acid]	0.88% (inactive)
C[C@@H](NC(=O)c1ncnc(N)c1Cl)c1ncc(C(=O)Nc2cc(C(F)(F)F)c(Cl)cn2)s1	4.42% (inactive)
C[C@@H](CN(C)C)CN1c2ccccc2Sc2ccccc21 (racemic) [alimemazine]	-0.79% (inactive)
CC1=C(CC(=O)O)c2cc(F)ccc2/C1=C\c1ccc([S+](C)[O-])cc1 (stereo not given) [sulindac]	-0.62% (inactive)
NCCNCCNCCN [trientine]	2.74% (inactive)
Oc1c(I)cc(Cl)c2cccnc12 [clioquinol]	-5.93% (inactive)
O=C(NNC(=O)c1ccc(CNS(=O)(=O)c2ccc(F)c(Cl)c2)cc1)c1ccccc1	0.57% (inactive)
CC1=C(/C=C/C(C)=C/C=C/C(C)=C/CO)C(C)(C)CCC1 [retinol]	2.09% (inactive)

Structure (SMILES)	inhibition of SARS-CoV-2 cytopathic effect
CN(C)CCC(c1ccc(Br)cc1)c1ccccn1 (stereo not given) [brompheniramine]	-0.09% (inactive)
COc1ccc(-c2c(C)c(C(=O)NN3CCCCC3)nn2-c2ccc(Cl)cc2Cl)cc1	-3.38% (inactive)
CN(C[C@@H]1COCCO1)S(=O)(=O)Nc1ccc2ccc3ncc(-c4cnn(C)c4)cc3c(=O)c2c1	-1.97% (inactive)
OCCNC1CCCc2c1[nH]c1ccc(-c3ccccc3)cc21 (stereo not given) [casin]	-2.43% (inactive)
CCCCCCCN(CC)CCC[C@@H](O)c1ccc(NS(C)(=O)=O)cc1 (racemic) [ibutilide]	0.97% (inactive)
NCCCCN [putrescine]	4.47% (inactive)
C=CC(=O)Nc1cccc(C)c1Nc1ncc2cc(-c3c(Cl)c(OC)cc(OC)c3Cl)ccc2n1	0.98% (inactive)
CN1C[C@@H](NS(=O)(=O)N(C)C)C[C@@H]2c3cccc4c3c(cn4C)C[C@H]21 [mesulergine]	0.39% (inactive)
CCn1cc(C(=O)O)c(=O)c2cnc(N3CCCC3)nc21 [piromidic-acid]	-0.21% (inactive)
O=S(=O)(/N=C/c1c(O)ccc2ccccc12)c1cccs1	1.88% (inactive)
NS(=O)(=O)Cc1noc2ccccc12 [zonisamide]	0.73% (inactive)
CN(C(=O)Cc1ccccc1)[C@H](CN1CCCC1)c1ccccc1	0.85% (inactive)
CC(=O)NCCCOc1ccc(C(=O)N2CCC(N3C(=O)CCc4ccccc43)CC2)cc1	1.64% (inactive)
O=[N+]([O-])c1cncn1CCN1CCOCC1 [nimorazole]	0.22% (inactive)
C=CCc1ccc(O)c(-c2cc(CC=C)ccc2O)c1 [magnolol]	-2.87% (inactive)
c1ccc2sc(SNC3CCCCC3)nc2c1 [N-cyclohexyl-2-benzothiazolesulfenamide]	-0.46% (inactive)
CCC[C@@H]1C[C@@H](C(=O)N[C@@H]([C@H]2O[C@H](SC)[C@H](O)[C@@H](O)[C@H]2O)[C@H](C)Cl)N(C)C1	-2.28% (inactive)
CC(C)Oc1ccc(-c2nn([C@@H](C)c3oc4ccc(F)cc4c(=O)c3-c3cccc(F)c3)c3ncnc(N)c23)cc1F	0.53% (inactive)
CC(C)[C@@H](C)/C=C/[C@@H](C)[C@H]1CC[C@H]2/C(=C/C=C3\C[C@@H](O)CC[C@@H]3C)CCC[C@]12C [dihydrotachysterol]	-0.26% (inactive)
C=Cc1c(C)c2cc3nc(c(CC(=O)O)c4[n-]c(cc5nc(cc1[n-]2)C(C)=C5CC)c(C)c4C(=O)O)[C@@H](CCC(=O)O)[C@@H]3C.[Cu+2] [chlorophyllin-copper]	-0.25% (inactive)
